Results taken from PubChem BioAssay (NCATS).
Where “and” joins values, the source holds several entries; their conditions need not be identical. Equal entries are not always repeated. Records with an inconclusive call do not appear. Calls of active or inactive are those of the source. Unless noted, calls come from the whole dose curve; as a rule, active = well fitted curve in the direction sought with a large enough effect; inconclusive = small, poorly fitted or top-dose-only effect, or another doubt; inactive = no such curve, though single readings can be large; an effect the other way counts as inactive or inconclusive.

Experiments:
[1] = Cell Viability - Mesenchymal (AID 546);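 note: cells exposed to compound for 40 hours before reading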
Outline: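 AC50 values reflect the drop in intracellular ATP in a human kidney mesenchymal line derived from normal glomeruli. Treatment lasts 40 hr at 37 °C in complete medium, and the signal comes from CellTiter-Glo luminescence.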

[2] = Cellular Toxicity (caspase-3) HepG2 (AID 654);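 note: cells exposed to compound for 16 hours before reading; 0% = DMSO alone and 100% = caspase signal from 100 µM tamoxifen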
Outline: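 Cells plated 5 hr at 37 °C, compound added, incubated 16 hr at 37 °C. Caspase-Glo 3/7 reagent followed, 20 min at room temperature, then luminescence read. Activation scored as signal increase; AC50 from Hill fit.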

[3] = Cellular Toxicity (caspase-3) Jurkat (AID 655);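 note: cells exposed to compound for 16 h at 37 °C before reading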
Outline: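 Luminescent Caspase-Glo 3/7 read-out (20 min, room temperature) after 16 h compound treatment at 37 C of 5000 Jurkat cells per well. AC50 derived by Hill-equation fitting, scaled between DMSO basal and 100 uM tamoxifen stimulation.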

[4] = Cellular Toxicity (caspase-3) SHSY5Y (AID 657)
Outline: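 Luminescent Caspase-Glo 3/7 read-out, 1 hr room temperature, follows 16 hours of compound treatment of SH-SY5Y cells at 37 °C. Normalization: DMSO basal, 10 uM staurosporine as 100%; AC50 values from Hill-equation concentration-response fits.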

[5] = Cellular Toxicity (caspase-3) BJ (AID 658); conditions: Potency: caspase-3 activation;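 note: 0% = DMSO basal and 100% = 10 µM staurosporine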
Outline: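 Readout: Caspase-Glo 3/7 luminescence increase in BJ cells after 16 hr treatment at 37 °C. Staurosporine and tamoxifen served as positive controls; AC50 values came from Hill modelling of data normalized to DMSO and 10 uM staurosporine.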

[6] = Cellular Toxicity (caspase-3) MRC-5 (AID 659);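 note: 0% = DMSO basal and 100% = 10 µM staurosporine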
Outline: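 Concentration-dependent caspase 3/7 activation is measured in human normal lung fibroblasts (MRC-5) following 16-hour treatment. AC50 values come from standard Hill-equation modeling of luminescence normalized to DMSO and 10 uM staurosporine.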

[7] = Cellular Toxicity (caspase-3) Mesangial (AID 660);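 note: combined caspase 3 and 7 activity read by Caspase-Glo luminescence; cells exposed to compound for 16 h before the caspase read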
Outline: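 Mesangial cells, 1000/well, 5 h settle at 37 °C; compound 16 h, 37 °C; Caspase-Glo 3/7 reagent 20 min RT; luminescence. Norm.: DMSO = 0%, tamoxifen 100 uM = 100%. AC50, Hill fit.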

[8] = Cellular Toxicity (caspase-3) H-4-II-E (AID 663);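 note: cells exposed to compound for 16 hr before readout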
Outline: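 Apoptosis induction is scored as increased luminescence from caspase 3/7 substrate cleavage in rat hepatoma H-4-II-E cells exposed to compound for 16 hr. Activity is scaled between DMSO and 100 uM tamoxifen.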

[9] = Cellular Toxicity (caspase-3) Hek293 (AID 664); conditions: HEK293 caspase-3 activation, DMSO = 0%, 100 µM tamoxifen = 100%; at 92.2 µM (top of the series);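 note: cells exposed to compound for 16 h at 37 °C before readout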
Outline: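 Cells plated, 5 hr at 37 °C; compounds added; 16 hr at 37 °C; Caspase-Glo 3/7 reagent, 20 min RT; luminescence read. Activation expressed relative to DMSO and 100 uM tamoxifen, AC50 by Hill model.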

[10] = Cellular Toxicity (caspase-3) NIH 3T3 (AID 666);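 note: caspase signal read after 16 h compound exposure; 0% = DMSO basal and 100% = 100 µM tamoxifen stimulation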
Outline: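 Luminescence from aminoluciferin released by caspase-3/7 cleavage of a peptide substrate served as read-out. Mouse fibroblast NIH 3T3 cells were exposed to compounds over a concentration range for 16 hours, and AC50 values came from standard Hill modelling.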

[11] = Cellular Toxicity (caspase-3) Renal Proximal Tubule (AID 667);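 note: cells exposed to compound for 16 hours at 37 °C before detection; 0% = DMSO basal and 100% = 10 µM staurosporine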
Outline: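 Caspase 3/7 activation measured by luminescent aminoluciferin release in primary rat proximal tubule cells after 16 hr compound exposure at 37 °C. AC50 from Hill-fitted concentration-response, scaled between DMSO and 10 uM staurosporine.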

[12] = molecular target: Cytochrome P450 3A4 (Homo sapiens) (UniProt P08684); test: qHTS Assay for Inhibitors and Substrates of Cytochrome P450 3A4 (AID 884); note: % is set by controls: 0 for no effect and ±100 for the full control effect; nearly all actives have a fitted effect of over 50% in size
Outline: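 20 nM human CYP3A4 with 25 uM Luciferin-PPXE (at KM) in 200 mM KPO4, preincubated 10 min with compound; NADPH regeneration started a 60 min RT reaction. Luciferin detected by luminescence, normalized to 57 uM ketoconazole as full inhibition.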

[13] = molecular target: 3',5'-cyclic-AMP phosphodiesterase 4B (Homo sapiens) (UniProt Q07343); test: qHTS Assay for Inhibitors of PDE-IV (AID 607; active = well fitted activation curve with a large enough effect in the main read-out, with a control signal flat, not every such curve was filed as active; note: % of control where 0% means no effect)
Outline: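 Cell-based read-out of cAMP via a modified cyclic nucleotide-gated channel and membrane potential dye (535/590 nm) in HEK293 cells expressing PDE4 endogenously. Compounds tested up to 22.9 uM final; 100 uM RO 20-1724 reference.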

[14] = molecular target: Cytochrome P450 3A4 (Homo sapiens) (UniProt P08684); test: qHTS Assay for Activators of Cytochrome P450 3A4 (AID 885); note: nearly all actives have a fitted effect of over 65% in size
Outline: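 Signal was normalized against complete inhibition by 57 uM ketoconazole. The reaction used 20nM CYP3A4 with 25uM Luciferin-PPXE, 10-min compound preincubation and a 60-min NADPH-supported step at RT.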

[15] = Confirmation and Secondary Assay for Modulators of Hemoglobin Beta Chain Splicing at IVS2 654 locus (AID 910);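 note: HeLa cells stably carrying EGFP split by mutant beta-globin IVS2-654 intron; per-well total GFP intensity by laser scanning cytometry after 2-day treatment; % of control where 0% means no effect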
Outline: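 Readout: per-well total peak green fluorescence (488 nm ex, 500–520 nm em) from objects 5–250 µm, reflecting correct splicing of an EGFP-654 reporter. Compounds were applied for 2 days at 37 °C to overnight-plated HeLa EGFP-654 cells; controls were DMSO and 500 nM IVS2-654 PNA.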

3',5'-cyclic-AMP phosphodiesterase 4B (Homo sapiens), sequence (Q07343 whole entry, looked up): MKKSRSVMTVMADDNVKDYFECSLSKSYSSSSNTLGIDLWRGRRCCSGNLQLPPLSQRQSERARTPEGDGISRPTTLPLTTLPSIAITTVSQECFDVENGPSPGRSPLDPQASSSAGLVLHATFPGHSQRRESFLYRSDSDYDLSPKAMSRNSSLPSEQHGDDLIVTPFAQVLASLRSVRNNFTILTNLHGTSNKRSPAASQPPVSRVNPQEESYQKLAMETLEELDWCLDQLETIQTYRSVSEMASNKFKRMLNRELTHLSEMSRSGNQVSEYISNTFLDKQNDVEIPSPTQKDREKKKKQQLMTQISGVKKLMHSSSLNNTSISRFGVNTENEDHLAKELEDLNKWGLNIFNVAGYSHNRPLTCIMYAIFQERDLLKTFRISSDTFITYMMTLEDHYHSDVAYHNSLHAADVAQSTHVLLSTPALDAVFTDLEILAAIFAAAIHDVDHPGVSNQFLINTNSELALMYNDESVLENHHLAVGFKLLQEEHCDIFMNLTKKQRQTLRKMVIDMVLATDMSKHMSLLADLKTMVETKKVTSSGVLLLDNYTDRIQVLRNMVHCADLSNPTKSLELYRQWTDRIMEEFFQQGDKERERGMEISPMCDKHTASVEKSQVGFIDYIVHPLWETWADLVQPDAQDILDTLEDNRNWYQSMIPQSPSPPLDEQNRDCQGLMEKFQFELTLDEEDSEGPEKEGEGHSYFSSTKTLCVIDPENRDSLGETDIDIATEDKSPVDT
Cytochrome P450 3A4 (Homo sapiens), sequence (P08684 whole entry, looked up): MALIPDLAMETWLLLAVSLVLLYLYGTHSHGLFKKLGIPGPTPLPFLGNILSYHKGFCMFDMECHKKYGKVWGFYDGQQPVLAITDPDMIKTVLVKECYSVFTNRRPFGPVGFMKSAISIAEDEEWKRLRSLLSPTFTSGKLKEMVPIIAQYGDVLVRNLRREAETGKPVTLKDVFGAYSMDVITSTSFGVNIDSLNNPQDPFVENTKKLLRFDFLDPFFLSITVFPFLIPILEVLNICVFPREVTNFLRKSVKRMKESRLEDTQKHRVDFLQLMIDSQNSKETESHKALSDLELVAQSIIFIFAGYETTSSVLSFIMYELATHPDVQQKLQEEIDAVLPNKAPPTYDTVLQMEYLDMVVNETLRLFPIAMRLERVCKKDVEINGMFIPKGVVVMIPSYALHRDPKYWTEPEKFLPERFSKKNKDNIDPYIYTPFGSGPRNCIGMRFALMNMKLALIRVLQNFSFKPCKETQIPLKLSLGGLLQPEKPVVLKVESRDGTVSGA

[O-][N+](=Nc1ccccc1)c1ccccc1
inactive: outcome [1] | outcome [2] | Potency [3] | Potency [4] | Potency [5] | outcome [6] | outcome [7] | outcome [8] | caspase-3 activation [9] 0.871% | outcome [10] | outcome [11] | Potency [12]

OCc1ccccc1
inactive: outcome [1] | outcome [2] | Potency [3] | Potency [4] | Potency [5] | outcome [6] | outcome [7] | outcome [8] | caspase-3 activation [9] -0.432% | outcome [10] | outcome [11] | Potency [12]

CC[C@H]1OC(=O)[C@H](C)[C@@H](O[C@H]2C[C@@](C)(OC)[C@@H](O)[C@H](C)O2)[C@H](C)[C@@H](O[C@@H]2O[C@H](C)C[C@H](N(C)C)[C@H]2O)[C@](C)(O)C[C@@H](C)CN(C)[C@H](C)[C@@H](O)[C@]1(C)O
inactive: outcome [1] | outcome [2] | Potency [3] | Potency [4] | Potency [5] | outcome [6] | outcome [7] | outcome [8] | caspase-3 activation [9] 0.727% | outcome [10] | outcome [11]

C[C@H](CCC(=O)O)[C@H]1CC[C@H]2[C@@H]3[C@H](O)C[C@@H]4C[C@H](O)CC[C@]4(C)[C@H]3C[C@H](O)[C@]12C
inactive: outcome [1] | outcome [2] | Potency [3] | Potency [4] | Potency [5] | outcome [6] | outcome [7] | outcome [8] | caspase-3 activation [9] -0.41% | outcome [10] | outcome [11]

O=C1NCCN1c1ncc([N+](=O)[O-])s1
inactive: outcome [13]

O=P(O)(O)OP(=O)(O)O
inactive: outcome [13]

CC(C)(C)CC(C)(C)c1ccc(OCCO)cc1
inactive: outcome [1] | outcome [2] | Potency [3] | Potency [4] | Potency [5] | outcome [6] | outcome [7] | outcome [8] | caspase-3 activation [9] 5.17% | outcome [10] | outcome [11] | Potency [14]

O=P(O)(O)O
inactive: outcome [1] | outcome [2] | Potency [3] | Potency [4] | Potency [5] | outcome [6] | outcome [7] | outcome [8] | caspase-3 activation [9] -0.448% | outcome [10] | outcome [11] | Potency [12]

c1ccc2ccccc2c1
inactive: outcome [1] | outcome [2] | Potency [3] | Potency [4] | Potency [5] | outcome [6] | outcome [7] | outcome [8] | caspase-3 activation [9] -0.432% | outcome [10] | outcome [11] | Potency [12]

CCCCO
inactive: outcome [1] | outcome [2] | Potency [3] | Potency [4] | Potency [5] | outcome [6] | outcome [7] | outcome [8] | caspase-3 activation [9] 0.832% and 0.952% | outcome [10] | outcome [11] | Potency [12]

C[C@H](CCC(=O)O)[C@H]1CC[C@H]2[C@@H]3CC[C@@H]4C[C@H](O)CC[C@]4(C)[C@H]3C[C@H](O)[C@]12C
inactive: outcome [1] | outcome [2] | Potency [3] | Potency [4] | Potency [5] | outcome [6] | outcome [7] | outcome [8] | caspase-3 activation [9] -1.48% | outcome [10] | outcome [11]

Cc1ncc(C[n+]2csc(CCO)c2C)c(N)n1
inactive: outcome [13]

OCl
inactive: outcome [1] | outcome [2] | Potency [3] | Potency [4] | Potency [5] | outcome [6] | outcome [7] | outcome [8] | caspase-3 activation [9] 2.43% | outcome [10] | outcome [11] | Potency [12]

CO/N=C(/C(=O)N[C@@H]1C(=O)N2C(C(=O)O)=C(COC(N)=O)CS[C@H]12)c1ccco1
inactive: outcome [1] | outcome [2] | Potency [3] | Potency [4] | Potency [5] | outcome [6] | outcome [7] | outcome [8] | caspase-3 activation [9] 0.731% | outcome [10] | outcome [11] | Potency [12]

Cc1ccc(S(=O)(=O)O)cc1C
inactive: outcome [1] | outcome [2] | Potency [3] | Potency [4] | Potency [5] | outcome [6] | outcome [7] | outcome [8] | caspase-3 activation [9] 0.165% | outcome [10] | outcome [11] | Potency [12]

NCCN
inactive: outcome [1] | outcome [2] | Potency [3] | Potency [4] | Potency [5] | outcome [6] | outcome [7] | outcome [8] | caspase-3 activation [9] 0.975% | outcome [10] | outcome [11] | Potency [12]

NC(N)=O
inactive: outcome [1] | outcome [2] | Potency [3] | Potency [4] | Potency [5] | outcome [6] | outcome [7] | outcome [8] | caspase-3 activation [9] 1.05% | outcome [10] | outcome [11] | Potency [12] | Potency [15]

Nc1nccs1
inactive: outcome [1] | outcome [2] | Potency [3] | Potency [4] | Potency [5] | outcome [6] | outcome [7] | outcome [8] | caspase-3 activation [9] 0.166% | outcome [10] | outcome [11] | Potency [12] | Potency [15]

CCOC(C)OCC
inactive: outcome [1] | outcome [2] | Potency [3] | Potency [4] | Potency [5] | outcome [6] | outcome [7] | outcome [8] | caspase-3 activation [9] 0.677% | outcome [10] | outcome [11] | Potency [12]

CCCCC
inactive: outcome [1] | outcome [2] | Potency [3] | Potency [4] | Potency [5] | outcome [6] | outcome [7] | outcome [8] | caspase-3 activation [9] 2.68% | outcome [10] | outcome [11] | Potency [12]

OCC(O)CO
inactive: outcome [1] | outcome [2] | Potency [3] | Potency [4] | Potency [5] | outcome [6] | outcome [7] | outcome [8] | caspase-3 activation [9] 3.75% and 1.59% | outcome [10] | outcome [11] | Potency [12]

Nc1ncnc2c1ncn2[C@H]1CC[C@@H](CO)O1
inactive: outcome [1] | outcome [2] | Potency [4] | Potency [5] | outcome [6] | outcome [7] | outcome [8] | caspase-3 activation [9] 2.37% | outcome [10] | outcome [11] | Potency [12] | Potency [15]

Cc1ncc[nH]1
inactive: outcome [1] | outcome [2] | Potency [3] | Potency [4] | Potency [5] | outcome [6] | outcome [7] | outcome [8] | caspase-3 activation [9] -0.913% | outcome [10] | outcome [11] | Potency [12]

CC(C)O
inactive: outcome [1] | outcome [2] | Potency [3] | Potency [4] | Potency [5] | outcome [6] | outcome [7] | outcome [8] | caspase-3 activation [9] 1.95% | outcome [10] | outcome [11] | Potency [12]
